# Potency and affinity values are given separately.
# Tested on: Klebsiella pneumoniae
# Details: Concentration 32 ug.mL-1; ASSAY_TEST Inhibition of Bacterial Growth; detection method Absorption (OD600); MEDIA CAMHB; plate type 384well; NBS; CORNING #3640; time 18 hr
row,SMILES,Inhibition
1,COc1ccc(-c2cc(-c3ccccc3)c(C#N)c(N)n2)cc1,-4.32%
2,Cl.ClCCCN1CCCCC1,13.52%
3,N#CC1=C(Cl)Oc2c(ccc3ccccc23)C1c1ccccc1 (stereo not given),10.59%
4,COc1ccc(C=C2N=C(c3ccccc3)OC2=O)cc1,13.35%
5,CCOC(=O)c1c(C)[nH]c(=O)c(C#N)c1-c1ccccc1,10.06%
6,CCOC(=O)/C(C#N)=C\c1ccc(Cl)cc1,4.33%
7,CCOC(=O)C1=C(C)Oc2nc3c(c(N)c2C1c1nccn1C)CCC3 (stereo not given),4.43%
8,C/C(Cc1ccccc1)=N/NC(=O)c1c[nH]c2ccc(O)cc12,5.8%
9,Cc1ccc(-c2c(C#N)c(N)nc3c2S(=O)(=O)OC3(C)C)cc1,10.18%
10,CNC(=O)c1cc2cc(OC)ccc2[nH]1,17.99%
11,N#Cc1cc(C#N)c(N2CCC(Cc3ccccc3)CC2)nc1N,-9.32%
12,C#CCNc1nc(N)c(C#N)c(-c2ccccc2)c1C#N,-20.09%
13,COc1ccc(C2c3ccc4ccccc4c3OC(=NBr)C2(Br)C#N)cc1OC (stereo not given),8.89%
14,CNC(=O)NC1(C(=O)O)CC1c1ccccc1 (stereo not given),13.01%
15,CCOC(=O)C1=C(C)OC(N)=C(C#N)C1c1ccco1 (stereo not given),6.85%
16,Cc1ccc(CNNC(=O)c2c[nH]c3ccccc23)cc1,5.46%
17,Cl.Cl.Cn1c(CNc2ccccc2)cc2cc(OCCCC3CCN(Cc4ccccc4)CC3)ccc21,5.5%
18,N#Cc1c(-c2ccccc2)c2ccc3ccccc3c2oc1=O,8.94%
19,O=C1OC(c2ccc([N+](=O)[O-])cc2)=NC1=Cc1ccccc1,6.09%
20,Cn1c(CNNC(=O)Cc2cccc3ccccc23)cc2ccccc21,2.56%

row,SMILES,Inhibition
1,COc1ccc(-c2cc(-c3cc4ccccc4nc3Cl)cc(=O)[nH]2)cc1,10.14%
2,O=Cc1cc2ccccc2nc1Cl,-2.74%
3,COC(=O)/C(=C/c1ccc(O)cc1)NC(=O)c1ccccc1,-14.62%
4,CCOC(=O)C1=C(C)OC(N)=C(C#N)C1c1cccs1 (stereo not given),7.75%
5,CC(=O)O[C@H]1CC[C@H](NC(=O)c2ccccc2)CC1,10.24%
6,CCOC(=O)c1c(C)nc2nc3c(c(N)c2c1-c1ccccc1OC)CCCCC3,0.86%
7,COc1ccc(/C=C2/N=C(c3ccccc3)OC2=O)cc1OC,-24.56%
8,CN(C)c1nc(Cl)c(C#N)c(-c2ccccc2)c1C#N,5.58%
9,CN(Cc1cn(Cc2ccccc2)nn1)Cc1cc2cc(OCCCC3CCN(Cc4ccccc4)CC3)ccc2n1C,4.39%
10,COc1ccc2cc(C3C(C(C)=O)=C(C)Oc4nc5c(c(N)c43)CCC5)c(Cl)nc2c1 (stereo not given),0.03%
11,C#CCN1CCc2nc3nc(N4CCCC4)c(C#N)cc3c(N)c2C1,10.68%
12,C#CCNc1[nH]c2ccc(O)cc2c1C#N,14.34%
13,Cl.ClCCCCN1CCCCC1,-0.73%
14,c1ccc(COc2ccc3[nH]ccc3c2)cc1,11.46%
15,COc1cccc(-c2c(C#N)c(=O)oc3c2ccc2ccccc23)c1,2.22%
16,Cc1nc2c(cc1C#N)c(N)nn2C,19.03%
17,CSC1=NC2(CC2c2ccccc2)C(=O)N1C (stereo not given),-3.2%
18,Cc1[nH]c2ccc(OCc3ccccc3)cc2c1C(=O)NN,5.83%
19,COc1nc2ccc(C)cc2cc1C=O,-5.34%
20,C#CCN(C)Cc1cc2cc(O)ccc2n1C.Cl,13.12%

# — ChEMBL document CHEMBL4513135, “CO-ADD screening of IQOG CSIS (Spain) compounds”
